About 79,000 compounds went through this panel and 15% of them were active in at least one assay; those are over-represented in the sample as a whole. No stated cut-off is given here; in the data, active means growth inhibition above about 70%; inactive means the rest.
Assays:
[1] = NCI Yeast Anticancer Drug Screen. Data for the rad50 strain (AID 155);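 further: 0% = growth of vehicle-only cultures of the same strain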; details: S. cerevisiae rad50 strain growth inhibition; at 50.0 µM; active compounds read high
Method in brief: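 Readout: growth inhibition relative to vehicle-treated cultures. Compound exposure was carried out in a genetically defined yeast strain deficient in DNA damage repair.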

[2] = NCI Yeast Anticancer Drug Screen. Data for the mec2-1 strain (AID 157); details: S. cerevisiae mec2-1 strain, at 50.0 µM, active compounds read high
Method in brief: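 Mutant yeast (mec2-1) grown with compound; growth inhibition relative to vehicle control reported.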

[3] = NCI Yeast Anticancer Drug Screen. Data for the sgs1 mgt1 strain (AID 161);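 further: 0% = growth of cultures given vehicle only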; details: S. cerevisiae sgs1 mgt1 strain, at 50.0 µM, active compounds read high
Method in brief: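 This yeast growth screen uses a strain with defined DNA-repair lesions; compound-treated growth is compared with vehicle-treated growth.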

[4] = NCI Yeast Anticancer Drug Screen. Data for the cln2 rad14 strain (AID 165);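 further: 0% = growth equal to vehicle treated cultures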; details: S. cerevisiae cln2 rad14 strain, at 50.0 µM, active compounds read high
Method in brief: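 Readout is yeast growth inhibition versus vehicle-treated controls, using a strain with cln2 and rad14 alterations exposed to compound.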

[5] = NCI Yeast Anticancer Drug Screen. Data for the bub3 strain (AID 167); details: S. cerevisiae bub3 mutant strain, at 50.0 µM, active compounds read high
Method in brief: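 Readout: yeast growth inhibition, expressed relative to vehicle-only wells. The test organism is a mutant strain from a panel with lesions in DNA repair or checkpoint genes.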

[6] = NCI Yeast Anticancer Drug Screen. Data for the mlh1 rad18 strain (AID 175); details: S. cerevisiae mlh1 rad18 strain growth inhibition; at 50.0 µM; active compounds read high
Method in brief: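 Genetically defined yeast (DNA repair-deficient) exposed to compounds; growth inhibition determined relative to vehicle.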

Measured: growth inhibition

CSC1NN=C(CCC(=O)Nc2ccc(C)cc2)O1 (configuration not stated)
inactive: [1] -37.7% | [2] 5.25% | [3] 13% | [4] -21.1% | [5] -3.8% | [6] 12.9%

COc1ccc2c(c1)C1(C)CCC(=O)C(C)=C1CC2 (configuration not stated)
inactive: [1] 17.9% | [2] -3.95% | [3] 22.9% | [4] 7.75% | [5] 14.8% | [6] 14.4%

CC1(C(=O)O)CCCC1C(=O)O (configuration not stated)
inactive: [1] 12.5% | [2] 6.8% | [3] 1.75% | [4] -8.05% | [5] -1.25% | [6] 12.1%

C(=N\Nc1nc2ccccc2s1)/c1cccs1
inactive: [1] 16.9% | [2] 33% | [3] 23.6% | [4] 16.1% | [5] 36.4% | [6] 29.4%

CSCCC(NC(=O)OCc1ccccc1)P(=O)(O)c1ccccc1 (configuration not stated)
inactive: [1] -56% | [2] -41.1% | [3] -34% | [4] 13.2% | [5] 14.8% | [6] -11%

C=CCC(C(=O)NC(N)=O)c1ccccc1 (configuration not stated)
inactive: [1] 3.9% | [2] -7.65% | [3] -11.3% | [4] 19.5% | [5] 8.05% | [6] 0.35%

CCCCC(CC)(SC(CC)C(N)=O)C(N)=O (configuration not stated)
inactive: [1] -2.2% | [2] -0.55% | [3] 16.9% | [4] 20.1% | [5] 5.75% | [6] -5%

O=C1c2ccccc2C(=O)N1Br
inactive: [1] 0.15% | [2] -19.5% | [3] 6.5% | [4] 10.8% | [5] 3.6% | [6] 18.9%

COc1ccc(OC)c(NC(=O)c2ccccc2Cl)c1
inactive: [1] -4.85% | [2] -1.95% | [3] 16.7% | [4] -13% | [5] 48.2% | [6] -16.8%

COc1ccc(/C=C2\N=C(c3cc(OC)c(OC)c(OC)c3)OC2=O)cc1Br
inactive: [1] -6.95% | [2] -6.7% | [3] 21.6% | [4] -0.4% | [5] 6.2% | [6] 2.1%

CCOC(=O)NN(C(=O)OCC)c1c(NC)n(C)c(=O)n(C)c1=O
inactive: [1] -23.4% | [2] 7.1% | [3] -7.7% | [4] -23.8% | [5] 11.1% | [6] 13.3%

CC(C)(O)c1cc(F)ccc1N
inactive: [1] -0.75% | [2] 11.3% | [3] -1.3% | [4] 15.3% | [5] 29.6% | [6] 8.3%

O=S=C(c1ccccc1)N1CCc2ccccc21
inactive: [1] 22.4% | [2] 3.75% | [3] 12.1% | [4] 7.15% | [5] 18.4% | [6] 22.7%

COC(=O)/C=C1\CCC2C3CC=C4C=C(N5CCCC5)CCC4(C)C3C(=O)CC12C (configuration not stated)
inactive: [1] -7.6% | [2] 16.1% | [3] 18.6% | [4] -9.6% | [5] -12.4% | [6] -18.2%

CC(=O)CCc1cccc([N+](=O)[O-])c1
inactive: [1] -17.6% | [2] -5.1% | [3] -14.5% | [4] -6.85% | [5] -0.15% | [6] -7.25%

CC1=C(C(=O)O)C(C)CC(=O)N1 (configuration not stated)
inactive: [1] 5.15% | [2] -3.4% | [3] -8.25% | [4] -12.4% | [5] 1.2% | [6] 7.9%

O=c1[nH]cnc2c1sc(=S)n2-c1ccccc1
inactive: [1] 7.15% | [2] -10.5% | [3] 10.2% | [4] 6.7% | [5] -12.3% | [6] -2.4%

OC(c1ccccc1)C(Cl)c1ccccc1 (configuration not stated)
inactive: [1] 1% | [2] -2.25% | [3] 1.9% | [4] -13.8% | [5] -19.3% | [6] 19.8%

C=C(c1ccc(OC)cc1)c1cc(C(C)(C)C)c(O)c(C(C)(C)C)c1
inactive: [1] -4.45% | [2] -1.75% | [3] -17.9% | [4] 51.8% | [5] -4.65% | [6] 0.35%

CCCC1(CCC)OC(=O)C(CC)(CC)C(=O)O1
inactive: [1] -10.8% | [2] -3.2% | [3] -1.6% | [4] -23.2% | [5] 14.1% | [6] -6%

O=C(NC1CCCCC1)Oc1ccc(Cl)cc1Cl
inactive: [1] 4.8% | [2] 23.9% | [3] 28.2% | [4] -8.45% | [5] 35.6% | [6] 31.9%

ClCC/C(=C(/Cl)c1ccccc1)c1ccccc1
inactive: [1] -0.65% | [2] 5.6% | [3] 6.65% | [4] 4.8% | [5] -14.3% | [6] 3.1%

C=CCN1C(=O)NC(=O)C1c1ccsc1 (configuration not stated)
inactive: [1] -14.7% | [2] -0.25% | [3] -22.2% | [4] -34.2% | [5] -1.45% | [6] 2.6%

COc1cccc2cc(C(=O)Nc3ccccc3)c(=N)oc12
inactive: [1] 2.75% | [2] 12.7% | [3] -31% | [4] 9.3% | [5] -37.9% | [6] -43%

CCOC(=O)/C(C#N)=C/c1cccc(Cl)c1
inactive: [1] 28.6% | [2] 30% | [3] 38.9% | [4] 13.3% | [5] 13.4% | [6] 44%

COc1ccc(C(O)(c2ccc(OC)cc2)c2ccccc2Cc2ccccc2OC)cc1
inactive: [1] -61.6% | [2] 1.65% | [3] -22.3% | [4] -20.6% | [5] 0.65% | [6] -21.4%

O=c1cc(-c2cccc3ccccc23)[nH]c2ncccc12
inactive: [1] -13.3% | [2] -10.7% | [3] -21.9% | [4] 13.9% | [5] -9.3% | [6] -29.5%

Nc1c(Cl)ncnc1NCCc1ccccc1
inactive: [1] -3.35% | [2] -16.1% | [3] -15.4% | [4] -45.1% | [5] -11.8% | [6] -11.8%

CCCCCC(O)c1ccc2c(c1)OCO2 (configuration not stated)
inactive: [1] 13.8% | [2] 12.9% | [3] 10.4% | [4] 2.2% | [5] -8.85% | [6] 0%

c1ccc(Cn2cccc2N=Nc2ccccc2)cc1
inactive: [1] 26.4% | [2] 2.8% | [3] 6.55% | [4] 6.8% | [5] -4% | [6] 14.3%

CCCCCCC(=O)/C=C/c1ccc(OC)cc1
inactive: [1] -12.5% | [2] -6.55% | [3] -14% | [4] 3.6% | [5] -11.6% | [6] -16.1%

CCCc1ccc(N=Nc2ccc(C(=O)O)cc2)cc1
inactive: [1] -1.25% | [2] -3.4% | [3] -2.9% | [4] -11.9% | [5] -11.9% | [6] 0.7%

O=C(CBr)c1c2c(cc3c1CCCC3)CCCC2
inactive: [1] 1.75% | [2] -1.35% | [3] -2.05% | [4] -4.9% | [5] 33% | [6] -16.6%

C/C(=C\c1ccc(Cl)cc1)C(C)(C)C(=O)O
inactive: [1] 15.1% | [2] -23.2% | [3] -1.25% | [4] -6.95% | [5] 11% | [6] 19.6%

N#CCC(CC#N)C(c1cccc2ccccc12)c1cccc2ccccc12
inactive: [1] 9.85% | [2] -2.45% | [3] -3.85% | [4] 3.25% | [5] 18.7% | [6] -1.7%

O=C(O)C(O)C(O)C(O)C(O)C(=O)O (configuration not stated)
inactive: [1] 7.35% | [2] -13.1% | [3] 12% | [4] -1.55% | [5] -5.1% | [6] 3.15%

Nc1cc(Cl)cc(S(=O)(=O)O)c1O
inactive: [1] 1.9% | [2] -0.05% | [3] -2.95% | [4] -65.9% | [5] 9.05% | [6] -13.9%

C1=Cc2ccccc2Nc2ccccc21
inactive: [1] -1.9% | [2] -7.35% | [3] -10.8% | [4] 1.65% | [5] -11.9% | [6] -23.5%

CC(Cc1ccccc1)NN (configuration not stated)
inactive: [1] 14.8% | [2] 9.55% | [3] 16.5% | [4] 5.65% | [5] 10.4% | [6] 9.4%

Cc1cc(Cl)c(=O)n(-c2ccccc2)n1
inactive: [1] 3.65% | [2] -9.7% | [3] -9.95% | [4] -27.8% | [5] 4.75% | [6] -16.1%

Cc1cc(O)c(/C=N/C(=S)Nc2ccccc2)c(=O)o1
inactive: [1] -20.4% | [2] -48.8% | [3] -24.1% | [4] -8.65% | [5] -48.2% | [6] -39%

Cc1cc(OCCBr)ccc1[N+](=O)[O-]
inactive: [1] -4.5% | [2] 9.45% | [3] -17.6% | [4] -15.1% | [5] 22.7% | [6] 0.45%

From PubChem BioAssay (NCI)
